About 79,000 compounds went through this panel and 15% of them were active in at least one assay; those are over-represented in the sample as a whole. No stated cut-off is given here; in the data, active means growth inhibition above about 70%; inactive means the rest.
Key:
[1] = NCI Yeast Anticancer Drug Screen. Data for the rad50 strain (AID 155);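 further: 0% = growth of vehicle-only cultures of the same strain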; details: S. cerevisiae rad50 strain growth inhibition; at 50.0 µM; hits give high values
How it was run: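 A DNA repair-deficient yeast mutant serves as the test organism; compound-induced growth inhibition is calculated against vehicle-treated cells.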

[2] = NCI Yeast Anticancer Drug Screen. Data for the mec2-1 strain (AID 157); details: S. cerevisiae mec2-1 strain, at 50.0 µM, hits give high values
How it was run: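 Cells of the genetically defined mec2-1 yeast strain are incubated with test compound. Inhibition of growth is calculated against vehicle-treated controls.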

[3] = NCI Yeast Anticancer Drug Screen. Data for the sgs1 mgt1 strain (AID 161);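 further: 0% = growth of cultures given vehicle only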; details: S. cerevisiae sgs1 mgt1 strain, at 50.0 µM, hits give high values
How it was run: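 Genetically altered yeast, compound exposure, growth inhibition relative to vehicle.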

[4] = NCI Yeast Anticancer Drug Screen. Data for the cln2 rad14 strain (AID 165);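 further: 0% = growth equal to vehicle treated cultures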; details: S. cerevisiae cln2 rad14 strain, at 50.0 µM, hits give high values
How it was run: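 The screen exposed genetically defined yeast (cln2 rad14) to test compounds and scored growth inhibition relative to vehicle-treated controls.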

[5] = NCI Yeast Anticancer Drug Screen. Data for the bub3 strain (AID 167); details: S. cerevisiae bub3 mutant strain, at 50.0 µM, hits give high values
How it was run: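 Inhibition values come from growth of compound-treated mutant yeast normalised to vehicle-treated controls.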

[6] = NCI Yeast Anticancer Drug Screen. Data for the mlh1 rad18 strain (AID 175); details: S. cerevisiae mlh1 rad18 strain growth inhibition; at 50.0 µM; hits give high values
How it was run: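 Compound-treated yeast growth, normalised to vehicle controls. Strain bears defined DNA repair mutations.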

Measured: growth inhibition

O=C1c2ccccc2C(=O)C2CC(c3ccccc3)=CCC12 (stereo not given)
inactive: [1] 10.6% | [2] 10.1% | [3] -5.8% | [4] -35.6% | [5] 52.9% | [6] 0.9%

O=C1C2C3C=C4c5ccccc5N(c5ccccc5)C4([C@@H]2C(=O)N1c1ccc(F)cc1)[C@H]1C(=O)N(c2ccc(F)cc2)C(=O)[C@@H]31 (stereo not given in full)
inactive: [1] 35% | [2] 23.6% | [3] 11.5% | [4] 40.1% | [5] 21.4% | [6] 34.9%

CCOCC(=O)N[C@H]1CCc2cc(OC)c(OC)c(OC)c2-c2ccc(OC)c(=O)cc21
inactive: [1] 9.45% | [2] -32.8% | [3] 22.4% | [4] -2.6% | [5] 9.35% | [6] 4%

CSC1NC(c2ccc(Cl)cc2)=C(C#N)C(=O)N1C1OCC(OC(C)=O)C(OC(C)=O)C1OC(C)=O (stereo not given)
inactive: [1] -10% | [2] -23.6% | [3] -24.2% | [4] -3.85% | [5] -8.6% | [6] -8.8%

O=C(O)C(c1ccccc1)C(F)(F)F (stereo not given)
inactive: [1] -1.45% | [2] 11.1% | [3] 2.45% | [4] -10.4% | [5] -2.1% | [6] 0.85%

CC(=O)CC(=NCC(O)CN=C(CC(C)=O)c1ccccc1)c1ccccc1.[Cu] (stereo not given)
inactive: [1] 10.4% | [2] 8.55% | [3] 5.9% | [4] -18.7% | [5] -11.3% | [6] 25.4%

COc1ccc(/C=N/n2cnc3c(c2=O)S/C(=C2/SC(=S)N(c4ccc(C)cc4)C2=O)N3c2ccccc2)cc1
inactive: [1] -29.5% | [2] -57.2% | [3] -12.8% | [4] -75% | [5] -25.9% | [6] -11.9%

CC(C)=CCCC(C)C=O (stereo not given)
inactive: [1] -11.6% | [2] -41.2% | [3] -19.4% | [4] 4% | [5] -20.1% | [6] 1.3%

CCN(CC)CCC(=O)c1ccc(OC)cc1
inactive: [1] 7.95% | [2] 16.3% | [3] 2.45% | [4] 23.4% | [5] 7.55% | [6] 8.15%

CCOc1ccc(N=C(NC(=O)c2ccccc2)SC)cc1
inactive: [1] -5.9% | [2] -0.7% | [3] -0.15% | [4] 23.3% | [5] 10.1% | [6] 0.65%

O/N=C(/CC(O)(C(F)(F)F)C(F)(F)F)c1ccccc1
inactive: [1] -9.1% | [2] -18% | [3] -7.9% | [4] -38.8% | [5] -6.9% | [6] 11.8%

COC(=O)/C(C)=C1\C=C(C)CC(C)(C)C1
inactive: [1] -4.3% | [2] -25.1% | [3] -10.6% | [4] 1% | [5] -23.9% | [6] -2.3%

CC(C)CCOC(=O)C1C(=O)CC(c2ccccc2)C1c1ccccc1 (stereo not given)
inactive: [1] 11.1% | [2] 3.5% | [3] -6.35% | [4] -0.15% | [5] 6% | [6] 6.25%

COc1ccc2nc(-c3ccc(F)cc3)cc(C(=O)O)c2c1
inactive: [1] -4.6% | [2] -14.7% | [3] 9.75% | [4] 16.9% | [5] 10.2% | [6] 17.1%

COc1ccc2ccc3c(OC(C)=O)ccc(CCN(C)C(C)=O)c3c2c1OC(C)=O
inactive: [1] 19.1% | [2] 25.9% | [3] 18.9% | [4] 31.5% | [5] 2.25% | [6] 4.85%

C=CCc1cc(OC)c(O)c(C(=O)OCC)c1
inactive: [1] -2.35% | [2] -12.8% | [3] -3.25% | [4] 1.3% | [5] 7.65% | [6] -2.15%

Nc1n[nH]c(=S)s1
inactive: [1] 6.8% | [2] -12.1% | [3] 7.35% | [4] -8.7% | [5] -12.3% | [6] 3.55%

C=CCNC(=O)N(CCC)CCCCC(NC(C)=O)C(=O)NCc1ccccc1 (stereo not given)
inactive: [1] 11.5% | [2] 7.5% | [3] -8.4% | [4] 18.6% | [5] 8.75% | [6] 4.35%

CN=C(N)SCCCCCCSC(N)=NC
inactive: [1] -1.5% | [2] 0% | [3] 16.6% | [4] 26.1% | [5] -3.6% | [6] 4.15%

O=C(Nc1ccccc1Cl)Nc1cccc2ccccc12
inactive: [1] 15.2% | [2] 1.3% | [3] 17.8% | [4] -1.6% | [5] 4.55% | [6] 8.65%

CC(C)(C)OC(=O)NN(CC(=O)OCc1ccccc1)N=O
inactive: [1] 5.35% | [2] -2.15% | [3] 2.9% | [4] -42.5% | [5] 10.2% | [6] -7.6%

COc1cc(C(c2c(O)c3ccccc3oc2=O)N2CCCC2)cc(OC)c1OC (stereo not given)
inactive: [1] -1.2% | [2] 5% | [3] 7.05% | [4] 4.05% | [5] -0.3% | [6] 2.7%

COc1ccc(C2CC(=O)N(c3nccc(C)n3)C(=O)C2)cc1
inactive: [1] 13.5% | [2] 14.4% | [3] 15.9% | [4] -19.1% | [5] -16.5% | [6] 14.2%

O=P(O)(O)c1ccc2c(c1)OCCOCCOCCOCCO2
inactive: [1] -41.9% | [2] -10.9% | [3] -29.5% | [4] -21.9% | [5] -24.4% | [6] -14.8%

c1cc2c3c(c1)ccc1cccc(c13)CC2
inactive: [1] 4.45% | [2] -34.1% | [3] 3.3% | [4] 1.5% | [5] -22.8% | [6] 13.9%

CCOC(=O)C/C(O)=C(\N=Nc1nc[nH]c1C(N)=O)C(=O)OCC
inactive: [1] 1.2% | [2] 23.7% | [3] -9.9% | [4] -1.8% | [5] 16.1% | [6] -0.65%

COc1ccc(Cc2ccccc2)cc1
inactive: [1] -2% | [2] -13.2% | [3] 17.4% | [4] 7.8% | [5] -4.55% | [6] 6.65%

COC(=O)C(NC(=O)c1ccccc1)C(C)=O (stereo not given)
inactive: [1] 9.5% | [2] -0.7% | [3] -3.4% | [4] -35.4% | [5] -16.9% | [6] 10%

Cc1noc2ncnc(NCCCN(C)C)c12
inactive: [1] 13.4% | [2] 4.3% | [3] -0.8% | [4] -6.95% | [5] 1.55% | [6] -0.9%

CCOc1c(N=Nc2ccccc2C)c(C)nn1C(=S)SC
inactive: [1] -1.2% | [2] -2.2% | [3] -15.4% | [4] 23.8% | [5] -19.4% | [6] 15.7%

S=C1NCC(c2ccccc2)CN1
inactive: [1] 0.5% | [2] 1.65% | [3] -2.55% | [4] 19.9% | [5] -7.95% | [6] -5.9%

CS(=O)(=O)OC1C(OC(=O)c2ccccc2)OC(COC(=O)c2ccccc2)C1OC(=O)c1ccccc1 (stereo not given)
inactive: [1] 14.8% | [2] -13.6% | [3] 4.9% | [4] -28.7% | [5] 9.7% | [6] -13.8%

CCC(C)C(CC)C(=O)N(C)C(=O)N(C)C(C)=O (stereo not given)
inactive: [1] -19.2% | [2] 33.3% | [3] 4.5% | [4] -33.5% | [5] 13.7% | [6] 12.5%

CCOC(=O)C(C)CC(=O)C(C)CC(=O)C(C)C (stereo not given)
inactive: [1] -9.95% | [2] 6.1% | [3] -13.3% | [4] -14.2% | [5] -9.75% | [6] -5.05%

Cc1ccc(NC(=S)SCc2ccc([N+](=O)[O-])cc2)cc1C
inactive: [1] 16.5% | [2] 14.8% | [3] 8.6% | [4] -8.9% | [5] 12.9% | [6] 2.95%

O=c1[nH]c2cc(Cl)ccc2nc1/C(=N/Nc1ccccc1)C(O)c1ccco1 (stereo not given)
inactive: [1] 19.4% | [2] -15.7% | [3] -4.8% | [4] 5.85% | [5] 7.65% | [6] -54.4%

COc1ccc(-c2cc(-c3ccc(OC)cc3)cc(-c3ccc(OC)cc3)c2)cc1
inactive: [1] -19.5% | [2] -22.8% | [3] -14.9% | [4] -27.8% | [5] -14% | [6] -16.6%

O=C1Oc2cc3c(c4cccc1c24)OCN(c1ccc(Cl)cc1)C3
inactive: [1] 38.6% | [2] 29.9% | [3] 53.1% | [4] 33% | [5] 33% | [6] 37.5%

CNC(=O)Nc1ccc(C(=O)O)cc1
inactive: [1] 9.2% | [2] 4.35% | [3] 5.35% | [4] -38.1% | [5] 9.8% | [6] 5.2%

N=c1c(C(=O)O)cccn1O
inactive: [1] 8.1% | [2] -5.1% | [3] 9.1% | [4] -50.9% | [5] -6.55% | [6] 4.9%

— PubChem BioAssay (NCI)
